Screening data (PubChem BioAssay)
ALR inh = inhibitors of human ALR sulfhydryl oxidase, primary screen, biochemical, H2O2 detection, HRP-luminol luminescence, single point. FAD-linked sulfhydryl oxidase ALR (Homo sapiens), P55789. purified ALR, DTT oxidation. inhibition, % (concentration not given with the values). 290,000 compounds, 3.8% hits;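 active means mean replicate inhibition above about 79%, with every replicate also reaching it, limit read from the data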
A3G deaminase = APOBEC3G DNA deaminase inhibitors, primary screen, biochemical, fluorescence, single-stranded DNA substrate, uHTS. DNA dC->dU-editing enzyme APOBEC-3G (Homo sapiens), Q9HC16. recombinant A3G, ssDNA deamination FAM/TAMRA fluorescence. inhibition, % at 20 µM. 330,000 compounds, 0.28% hits. AID 493012, 2011;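 active means inhibition of at least 40% at 20 µM, with no more than 30% in the related APOBEC3A deaminase screen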;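 further: plate controls were DMSO wells with A3G for no effect and wells lacking A3G enzyme for full effect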
CendR NRP1 mod = modulators of CendR peptide binding to NRP-1, primary screen, biochemical, fluorescence polarization, uHTS; FAM-RPARPAR peptide binding to NRP-1; inhibition, % at 25 µM; 360,000 compounds, 0.85% hits;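 active means inhibition or corrected inhibition above about 18%, plus a signal ratio from 0.5 to 1.5, limit read from the data, passing the limit was not always enough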
CR mimetic SO = reduction of superoxide in aged yeast, primary screen, HTS | S. cerevisiae aged cells, superoxide DHE fluorescence; stronger effect = lower value | superoxide response (% of plate mean), % at 10 µM | 330,000 compounds, 0.18% hits | AID 2690, 2010;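 active means superoxide response under a set limit, about three screen SD below normal, cut at about 65% in these data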;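 further: yeast aged for seven days with compound at 30 °C before DHE staining; 100% = average MFI of all compound-treated wells on the plate with controls excluded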
APOBEC3A inh = APOBEC3A ssDNA deaminase inhibitors, primary screen, selectivity assay for APOBEC3G inhibitor project, biochemical, FAM/TAMRA oligo cleavage fluorescence | AID 493011, 2011 | recombinant A3A, FAM/TAMRA ssDNA deamination fluorescence | inhibition, % at 20 µM | 330,000 compounds, 0.41% hits | DNA dC->dU-editing enzyme APOBEC-3A (Homo sapiens), P31941;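 active means at least 40% inhibition at 20 µM here, with at most 30% in a related deaminase screen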;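 further: plate controls were A3A with DMSO for no effect and wells lacking A3A enzyme for full effect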
PfM18AAP inh-1 = PfM18AAP inhibitors, malaria aminopeptidase, primary screen, biochemical, QFRET, recombinant enzyme | AID 1822, 2009 | H-Glu-NHMec fluorogenic cleavage | M18 aspartyl aminopeptidase (Plasmodium falciparum 3D7) | inhibition, % at 7.35 µM | 290,000 compounds, 1.2% hits;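 active means inhibition above the campaign mean inhibition over all tested compounds plus 3 SD, cut at about 28% in these data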;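 further: 0% = plate median of test compound wells and 100% = 2 mM ZnCl2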
PfM18AAP inh-2 = PfM18AAP inhibitors, malaria aminopeptidase, confirmation, biochemical, QFRET, recombinant enzyme, triplicate | shares compounds with PfM18AAP inh-1 | H-Glu-NHMec fluorogenic cleavage | inhibition, % at 7.35 µM | 2,400 compounds, 28% hits | AID 2170, 2009;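 active means mean inhibition over replicate wells above the hit cutoff set for the earlier primary screen, cut at about 29% in these data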;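 further: 0% = median of test compound wells and 100% = 2 mM ZnCl2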
CTSL1 counter = cathepsin L1 inhibitors, retest, confirmation, counter-screen for PFM18AAP inhibitor project, biochemical, QFRET, triplicate. inhibition, % at 5.96 µM. AID 2178, 2009. shares compounds with PfM18AAP inh-1. 2,400 tested, under 10 active. purified cathepsin L1, Z-Leu-Arg-MCA fluorescence;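 active means average inhibition across replicates above the hit cutoff set in the earlier primary screen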;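 further: 0% = median of test compound wells and 100% = Z-Phe-Ala-diazomethylketone 1 µM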
Numbers without * were called inactive; ? = inconclusive; nt = no result given. In the library only some 5.2% were active in any assay of this set; here they are far more common.

SMILES | ALR inh | A3G deaminase | CendR NRP1 mod | CR mimetic SO | APOBEC3A inh | PfM18AAP inh-1 | PfM18AAP inh-2 | CTSL1 counter
CC(=O)N1CCc2c(sc(NC(=O)C3CC3)c2-c2nc3ccccc3s2)C1 | -14 | -11 | -107 | 102 | -3 | 34* | -29 | -2
O=C(NNC1=Nc2cc([N+](=O)[O-])ccc2OC1)c1ccccc1Cl | -2 | -7 | -3 | 93 | -5 | 11 | nt | nt
CCc1nc2ccccc2c(C(=O)Nc2cc(C)ccc2C)c1C | -3 | -2 | 2 | 97 | 1 | -3 | nt | nt
Cc1ccc2cc(CN(CCCN(C)C)C(=S)NCc3ccccc3)c(=O)[nH]c2c1C | nt | -1 | 7 | 76 | 4 | 3 | nt | nt
COc1cc(-c2cc(=O)c3c(O)c(OC)c(OC)c(O)c3o2)ccc1O | 99* | 9 | 0 | 79 | 9 | 49* | 32* | 3
Cc1nn(-c2ccccc2)c(C)c1/C=N/N1CCN(c2ccccn2)CC1 | 15 | -2 | 7 | 97 | 2 | 4 | nt | nt
Cc1ccc(-c2nc(N/N=C/c3ccncc3)c3ccccc3n2)cc1 | 45 | -8 | -13 | 103 | -4 | 43* | -69 | 1
Cc1ccccc1CN1C2=NCCCN2c2ccccc21 | -9 | -2 | -4 | 99 | 1 | 0 | nt | nt
COc1ccc(N2CC(C(=O)Nc3nnc(SCC(=O)NC4CCCC4)s3)CC2=O)cc1 (stereo not given) | 7 | 1 | -9 | 101 | -2 | 6 | nt | nt
Nc1cc(C(=O)O)ccc1Nc1ccccc1 | nt | 1 | -5 | 85 | 1 | 54* | -5 | 0
CCC(C(=O)Nc1ncn[nH]1)(C(F)(F)F)C(F)(F)F | -6 | -3 | 9 | 103 | -1 | 53* | 69* | -6
O=C(Nc1ccc(Cc2ccc(NC(=O)C3CC3)c(O)c2)cc1O)C1CC1 | 2 | 0 | 10 | 93 | 2 | 1 | nt | nt
S=C(NNC(=S)Nc1ccccc1)Nc1ccccc1 | 2 | 14 | -7 | 102 | -1 | 50* | 1 | -1
NS(=O)(=O)c1ccc(NC(=O)COC(=O)c2cn(-c3ccccc3)nc2-c2ccc(F)cc2)cc1 | 0 | -5 | 6 | 91 | -2 | 0 | nt | nt
COc1cccc(-c2cc(C(=O)Nn3cnnc3)c3ccccc3n2)c1 | -15 | 1 | -5 | 102 | 4 | 64* | 62* | -1
COc1cccc(C(=O)OCC(=O)N2CCc3ccccc32)c1OC | nt | -6 | -11 | nt | -1 | nt | nt | nt
C/C(=N\NC(=O)CCCNc1ccccc1)c1ccncc1 | 48 | -4 | 3 | 92 | -7 | 6 | nt | nt
O=C(c1ccc(Cl)cc1)c1c[nH]c(C(=O)NNc2ccccc2)c1 | -5 | 0 | 8 | 106 | -2 | 33* | -6 | -1
O=C(CSc1nc(=O)n(CCCN2CCOCC2)c2c1CCCC2)Nc1cccc(F)c1 | ? | -8 | 5 | 94 | -4 | nt | nt | nt
COc1ccc(-n2c(C)cc(/C=C3/SC(=S)N(C)C3=O)c2C)cc1 | -10 | nt | -110 | 104 | nt | 1 | nt | nt
Cc1ccc(OCC(=O)Nn2cnnc2)c(Br)c1 | -4 | 4 | -11 | 98 | -2 | 66* | 57* | 5
Cc1c(-c2ccccc2)sc(N)c1C(=O)N1CCOCC1 | 99* | -3 | -1 | 103 | 1 | 36* | -17 | -1
N#Cc1c(SCC(=O)Nc2nncs2)sc2c(O)cc(=O)[nH]c12 | 2 | 51 | -83 | 101 | 73 | 53* | 29* | -4
COc1cccc(C(=O)NC(=S)Nn2cnnc2)c1OC | -4 | 0 | 6 | 93 | 24 | 73* | 60* | -9
O=C(O)C1CCN(S(=O)(=O)c2ccc(N3CCCC3C(=O)O)c([N+](=O)[O-])c2)CC1 (stereo not given) | -2 | 4 | 4 | 100 | 3 | 36* | -21 | 1
